Hit rate of the full screen: of about 5,600 compounds, about 4,400 (79%) were called active. The set was probably picked from earlier hits. These entries were drawn from the full list. A number with no mark means an inactive call. Rule as the data show it: active = inhibition above about 27%; inactive = the rest.

The assay deals with Fructose-bisphosphate aldolase (Mycobacterium tuberculosis (strain ATCC 25618 / H37Rv)) (UniProt P9WQA3). Description: M. tuberculosis aldolase blockers, biochemical, fluorescence, strain H37Rv, confirmation (AID 651616).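 Also: 0% = vehicle wells and 100% = reference inhibitor wells.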 The settings on record: purified M. tuberculosis FBA, fluorescence read-out, at 1 µM, stronger effect = higher value.
Fructose-bisphosphate aldolase (Mycobacterium tuberculosis (strain ATCC 25618 / H37Rv)), sequence (P9WQA3 whole entry, looked up): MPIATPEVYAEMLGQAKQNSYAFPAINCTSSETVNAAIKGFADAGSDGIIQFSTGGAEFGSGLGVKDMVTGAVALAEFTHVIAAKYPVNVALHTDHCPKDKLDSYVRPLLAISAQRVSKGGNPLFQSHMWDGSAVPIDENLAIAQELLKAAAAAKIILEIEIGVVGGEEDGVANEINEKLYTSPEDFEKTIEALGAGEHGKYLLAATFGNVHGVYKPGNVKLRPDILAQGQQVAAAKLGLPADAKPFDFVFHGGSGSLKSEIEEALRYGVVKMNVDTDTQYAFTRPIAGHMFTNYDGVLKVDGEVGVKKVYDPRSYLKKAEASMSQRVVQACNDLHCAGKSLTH
Broadly, the inhibition is the drop in the measured response relative to a control, in per cent. In the case of `COC(=O)CSc1nc(C)c2ccc(OC)cc2n1`, the inhibition was -3.91%.

As to `CCC(=O)Nc1ccc2nn(-c3ccc(F)cc3)nc2c1`, the inhibition is 88% (active).

As for `Oc1ccccc1C1=NN(c2ccccc2)C(c2ccccc2)C1` (stereo not drawn), the inhibition was 107% (active).

Regarding `Cc1ccc(NC(=O)CN(C)C(=O)COC(=O)c2nccnc2N)cc1`, the inhibition is 4.29%.

With `CCCCC(NS(=O)(=O)c1ccc(C)cc1)C(=O)Oc1ccc2c3c(c(=O)oc2c1)CCC3` (stereo not drawn), the inhibition is 81.2% (active).

As for `CN(CCc1ccccn1)S(=O)(=O)c1ccc2c3c(cccc13)C(=O)N2`, the inhibition is 130% (active).

For `Fc1ccc(N2N=C(c3cccs3)CC2c2ccco2)c(F)c1` (stereo not drawn), the inhibition was 1.22%.

Take `CN1CCN(CCCNC(=O)c2ccc(/C=C3\Oc4ccccc4N(Cc4ccc(Cl)cc4)C3=O)cc2)CC1`: the inhibition is -4.52%.

As for `O=C(Nc1ccc2nccnc2c1)c1ccco1`, the inhibition was 692% [above what the read-out allows, likely interference] (active).

In the case of `Cc1ccc(C2Nc3ccccc3C(=O)N2CCN2CCNC2=O)cc1` (stereo not drawn), the inhibition was -6.16%.

`CC(C)OCCCNc1ncnc2c1[nH]c1ccc(F)cc12`: the inhibition was 132% (active).

Take `Cc1cc(C)c2c(n1)nn1c(-n3ccnc3)cc(C)nc21`: the inhibition is -3.81%.

On to `CCCn1nc2cc(C(=O)NCc3ccccc3)ccc2c1OCC`, for which the inhibition is -3.79%.

On to `O=C(Nc1ncc2c(n1)-c1ccccc1OC2)c1ccc(Cl)cc1`, for which the inhibition is 93.8% (active).

As to `COc1ccccc1C(=O)Nc1ccc(OCC(=O)N2CCCCC2)cc1`, the inhibition was 183% (active).

As to `COc1ccc(C2C3=C(CCCC3=O)N(CC(=O)O)C3=C2C(=O)CCC3)cc1`, the inhibition was 128% (active).

For `Cc1ccc2nc(/C(C#N)=C\c3ccc(OC(=O)c4cccs4)cc3)[nH]c2c1`, the inhibition is 53.5% (active).

For the compound `CCOc1c2ccc(C(=O)NCc3ccc(OC(F)(F)F)cc3)cc2nn1C`, the inhibition was 106% (active).

As for `CN(C)CCCn1c(N)c(C#N)c2nc(C#N)c(C#N)nc21`, the inhibition is 85.4% (active).

For `COc1ccccc1N1N=C(c2cccs2)CC1c1ccccc1` (stereo not drawn), the inhibition is 46.8% (active).

As for `Cc1ccc(-n2c(=O)c(C#N)cc3c(=O)n4ccccc4nc32)cc1C`, the inhibition was 21.8%.

`CN(C(=O)COc1ccccc1)c1nnc(-c2ccncc2)s1`: the inhibition was 830% [above what the read-out allows, likely interference] (active).

For `CC1(C)Cc2c(C#N)c(SCc3nc4ccccc4[nH]3)nc(N3CCOCC3)c2CO1`, the inhibition is -3.68%.

Take `CC(=O)Nc1ccc(-c2nc3ccccc3o2)cc1`: the inhibition was 8.14%.

Regarding `CC1(C(=O)NCc2ccc(F)c(F)c2)Cc2c(-c3ccc4c(c3)OCO4)ccnc2O1` (stereo not drawn), the inhibition is 155% (active).

As to `N#Cc1c(N2CCCCC2)nc(N)c2c(N)nc(SCC(=O)O)cc12`, the inhibition is 11.2%.

With `CCN1CCN(C(=O)c2cc3cc4ccc(OC)cc4nc3s2)CC1`, the inhibition was 96.2% (active).

Consider `CC1(C)CC(=O)c2cc(OCC(=O)NCC3CCCO3)ccc2O1` (stereo not drawn), for which the inhibition was -1.83%.

With `CCOC(=O)c1cc2cc(C)ccc2[nH]1`, the inhibition was 50.4% (active).

Turning to `O=C(CCc1ccccc1)Nc1cccc(-c2nnc(-c3ccco3)o2)c1`, the inhibition is 91% (active).

For the compound `CNc1nc(-c2ccccc2)cc(-c2ccccc2)n1`, the inhibition was 76.6% (active).

On to `CCOC(=O)c1[nH]c2ccc(OC)cc2c1NC(=O)N1CCOCC1`, for which the inhibition is 130% (active).

Take `Cc1cc(OCc2cc(C(=O)O)oc2C)c2c3c(c(=O)oc2c1)CCCC3`: the inhibition is 151% (active).

Turning to `COc1ccc2nc(-c3ccccn3)ccc2c1`, the inhibition is 116% (active).

Consider `NC(=O)C1CCN(C(=O)COc2ccc3c4c(c(=O)oc3c2)CCC4)CC1`, for which the inhibition was -0.32%.

Turning to `CCCc1nc2oc3c(=O)[nH]cnc3c2c2c1COC(C)(C)C2`, the inhibition was 108% (active).

For `CCSc1nnc(-c2cc3c(s2)-c2ccccc2CC3)o1`, the inhibition is 76.8% (active).

On to `CC(=O)c1sc2nc(SCC(=O)N3CCCCC3)[nH]c(=O)c2c1C`, for which the inhibition is 76.2% (active).

Take `CC(=O)N1C(=O)/C(=C2\SC(=S)N(NC(=O)c3ccc(O)cc3)C2=O)c2ccccc21`: the inhibition was 10.4%.

With `Cn1c(-c2ccco2)nc2cc3ccccc3cc21`, the inhibition is 46.4% (active).

`CN1C(=O)c2ccc(NC(=O)c3c(F)c(F)c(F)c(F)c3F)cc2C1=O`: the inhibition was 822% [above what the read-out allows, likely interference] (active).

Take `CCc1ccc(-c2cc(C(=O)NCc3ccco3)c3ccccc3n2)s1`: the inhibition is -6.79%.

Consider `O=C(CN1C(=O)c2cccc3cccc(c23)C1=O)N1CCCCC1`, for which the inhibition is 70.8% (active).

Take `COC(=O)c1c(-c2ccsc2)oc2ccc(-c3cc(OC)c(OC)c(OC)c3)cc12`: the inhibition was 2.75%.

As for `COc1ccc(NC(=O)N2CCC(Cc3ccccc3)CC2)cc1`, the inhibition was 40.8% (active).

`O=C(O)Cc1sc(-c2ccc(C(=O)O)cc2)nc1-c1ccccc1`: the inhibition was -7.84%.

For `CCN(CC)c1ccc2cc(C(=O)O)c(=O)oc2c1`, the inhibition was 22.1%.

Consider `CC(C)=NN1C(=O)c2ccccc2NC1(C)C`, for which the inhibition was 178% (active).

Consider `COc1ccc2[nH]c3c(=O)n(Cc4ccco4)cnc3c2c1`, for which the inhibition was 8.42%.

Consider `COc1ccc(C2CC(c3cccs3)=NN2c2ccc(F)cc2)cc1OC` (stereo not drawn), for which the inhibition is 101% (active).

Consider `Cc1cc(C)nc(SCc2cn3c(C)cc(C)nc3n2)n1`, for which the inhibition was 102% (active).

For the compound `CC(C)c1nc(N2CCOCC2)c(C#N)c2c1COC(C)(C)C2`, the inhibition is 37.2% (active).

Turning to `CCC(=O)Nc1c(S(=O)(=O)c2ccccc2)c2nc3ccccc3nc2n1Cc1ccccc1`, the inhibition is 173% (active).

Turning to `CC(C)(C)OC(=O)NNc1c2ccccc2nc2ccccc12`, the inhibition is -3.52%.

For the compound `COc1ccc(-c2cc(C(=O)Nc3ccccc3O)c3ccccc3n2)cc1`, the inhibition is 133% (active).

For `COc1ccc2c(c1OC)C(=O)N(c1ncn[nH]1)C2`, the inhibition is 85.2% (active).

Take `CCN(C(=O)Nc1cccc2ccccc12)c1ccccc1`: the inhibition is 164% (active).

For `CN(C)CCCNC(=O)c1ccc2[nH]c3ccccc3c2c1`, the inhibition was 103% (active).

With `Cc1c(OC(C)C(=O)N[C@@H](Cc2ccccc2)C(=O)O)ccc2c3c(c(=O)oc12)CCCC3` (stereo partly drawn), the inhibition is 5.53%.

Consider `COC(=O)c1c(C)c(C)nc(N)c1C#N`, for which the inhibition is 56.3% (active).

`CC(=O)N1CCN(C(=O)c2cc(-c3ccc(Cl)s3)nc3ccccc23)CC1`: the inhibition was 12.6%.

Regarding `O=C1OCCN1C(=O)[C@H]1[C@H](c2ccc(F)cc2)C(c2ccccc2)=NN1c1ccc(Br)cc1`, the inhibition is 65.6% (active).

As for `COc1ccc(-c2cn3ccc(C)cc3n2)cc1`, the inhibition was 4.46%.

As for `COc1nc(N=C(N)N)nc2c(C)cccc12`, the inhibition is 108% (active).

As to `Cn1cccc1-c1nc2ccccc2n1C`, the inhibition was 13.3%.

Take `Cc1cccc2c1-c1sc(C(=O)NCCCN3CCc4ccccc4C3)cc1CO2`: the inhibition is 0.47%.

As for `COc1ccc(CNC(=O)c2c[nH]c3c(OC)cc(OC)cc3c2=O)cc1`, the inhibition is -2.04%.

Consider `COCCN(CCOC)c1nc(N)c2c(N)nc3c(c2c1C#N)CC(=O)N3Cc1ccc(Cl)cc1`, for which the inhibition was 89.8% (active).

Turning to `CC(C)(C)NC(=O)COc1ccc(CNc2ccc3[nH]c(=O)[nH]c3c2)cc1`, the inhibition was 1.48%.

`COc1ccc(-n2cc(CN(C)Cc3n[nH]c(=O)[nH]3)c(-c3cccc(F)c3)n2)cc1`: the inhibition is 44.3% (active).

As to `COc1ccc(NC(=O)CN(C)C(=O)c2cc(-c3ccc(C)o3)nc3ccccc23)cc1`, the inhibition is 79.1% (active).

As for `COCCCNC(=S)NCCNc1nc2cc(C)c(C)cc2cc1C#N`, the inhibition was 91.5% (active).

For `COc1ccc(-c2ccc(C(=O)NC(C)C)c3occc23)c(C)c1`, the inhibition was 112% (active).

For the compound `CCOC(=O)Cn1c(=O)n(Cc2ccc(OC)cc2)c(=O)c2cccnc21`, the inhibition was 852% [above what the read-out allows, likely interference] (active).

For the compound `Cc1ccsc1C(=O)N[C@@H](C)c1nnc2ccccn12`, the inhibition is 125% (active).

Regarding `CCOC(=O)NN1C(=O)c2ccccc2NC1c1cccc(O)c1` (stereo not drawn), the inhibition is 136% (active).

Turning to `O=C(CCC(=O)N/N=C/c1ccc(Br)o1)N/N=C/c1ccc(Br)o1`, the inhibition is 110% (active).

For `CCC(C)N(C(=O)COC(=O)C1C(C(=O)OC)=C(C)NC(C)=C1C(=O)OC)C1CCS(=O)(=O)C1` (stereo not drawn), the inhibition was 172% (active).

As to `N#Cc1c(N)n(CCOC(=O)c2ccc(Cl)cc2)c2nc3ccccc3nc12`, the inhibition was 40.4% (active).

As for `CCN(C(=O)COC(=O)c1ccc(COc2ccc3c(C)cc(=O)oc3c2)cc1)C1CCS(=O)(=O)C1` (stereo not drawn), the inhibition is 4.73%.

With `CC(C)C1Nc2c(C(=O)O)cccc2C(Nc2ccccc2C(=O)O)C1(C)C` (stereo not drawn), the inhibition is 95.8% (active).

In the case of `O=C(Nc1cccc2ccccc12)N1CCN(Cc2ccc3c(c2)OCO3)CC1`, the inhibition was 72.6% (active).

On to `COCCNc1cc(-c2ccccc2)nc2cc(-c3cccc(F)c3)nn12`, for which the inhibition is 133% (active).

Take `O=C(NCc1cccc(Cl)c1)C1=CC=CN2CCS(=O)(=O)N=C12`: the inhibition is 11.8%.

For `Cc1nc2c(-c3ccccc3)c(C)[nH]n2c(=O)c1Cl`, the inhibition was 105% (active).

For the compound `O=C(NCCN1CCOCC1)c1cc(-c2cccs2)nc2ccccc12`, the inhibition is 8.64%.

As to `Cc1cc(C)c2c(NC(=O)C3CC3)nn(C)c2n1`, the inhibition was 87.2% (active).

Turning to `O=C(Nc1nncs1)c1ccccc1NS(=O)(=O)c1cccs1`, the inhibition was 141% (active).

For the compound `C=CCc1c(C)nc2cc(-c3ccccc3)[nH]n2c1=O`, the inhibition was 56.1% (active).

Turning to `O=C(O)c1cccnc1Sc1ncnc2sc3c(c12)CCC3`, the inhibition is 59.7% (active).

As for `O=C1CC2(CCCCC2)Oc2ccc(OCC(=O)N3CCOCC3)cc21`, the inhibition was 4.05%.

As to `COCCCn1c(CCC(=O)O)ccc1-c1ccc(F)cc1`, the inhibition was 46% (active).

`CCN1CCc2c(C#N)c(NCc3ccccc3)nc(NCCO)c2C1`: the inhibition is 175% (active).

Values taken from PubChem BioAssay AID651616 (The Scripps Research Institute Molecular Screening Center, 2012).
